Source: PubChem (National Center for Advancing Translational Sciences (NCATS))
TDP43 rescue – TDP-43 toxicity inhibition in yeast | TDP-43 expressing yeast growth rescue, BacTiter-Glo, 24 h | Potency, µM (top dose mostly 46.1 µM), for the others: top-dose growth rescue (activation), usual class: activators | hit rate 1.8% among 410,000; note: potency is the fitted concentration of half-maximal effect; % of control where 0% means no effect; nearly all actives have a fitted effect of over 50% in size
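Yeast cells expressing TDP-43 under galactose induction are exposed to compounds for 24 hr at 30 deg C. BacTiter-Glo luminescence measures growth, so protective compounds score as activators.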
Abeta rescue – A-beta toxicity reversal in yeast. Potency, µM (doses to about 46.1 µM), usual class: activators. hit rate 0.063% among 410,000. yeast expressing A-beta42, growth rescue, OD600, 48 h; response scale: 0% DMSO, 100% iron-clioquinol control. AID 1347071; note: potency is the fitted concentration of half-maximal effect; nearly all actives have a fitted effect of over 55% in size
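Yeast growth medium received pinned compounds, then yeast cells expressing toxic A-beta were added; plates incubated at 30 C for 48 hr. Growth read as absorbance at 600 nm, normalized to DMSO and equimolar FeCl3 plus clioquinol controls.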
LDHA inh – blocks human lactate dehydrogenase A; P00338; purified LDHA, NADH/diaphorase-resazurin fluorescence; hits give low values; activity change, % (values are at about 110 or 230 µM); hit rate 0.15% among 480,000; AID 1347041; in the data active = activity change below about -30%; inconclusive = mostly about -25% to -30%;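 note: plate controls were DMSO wells for no effect and wells without enzyme for full effect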
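Human LDH5 at 2 nM final in Tris HCl pH 7.4 with 0.06 mM NADH and 0.2 mM pyruvate, reacted 5 minutes at room temperature. Remaining NADH coupled via diaphorase/resazurin; resorufin fluorescence read at 0 and 20 minutes, normalized to enzyme-free and DMSO wells.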
PTHR1 agonist – PTHR1 (human) receptor agonism | Q03431 | HEK293 GP2 PTHR1 cells, GloSensor cAMP luminescence, 1 h | Potency, µM (titrated, usually from 115 µM), inactives show at the top dose activation, usual class: activators | hit rate 0.075% among 410,000 | AID 743266; note: potency is the fitted concentration of half-maximal effect; nearly all actives have a fitted effect of over 55% in size
Target sequence (Q03431 whole entry, looked up): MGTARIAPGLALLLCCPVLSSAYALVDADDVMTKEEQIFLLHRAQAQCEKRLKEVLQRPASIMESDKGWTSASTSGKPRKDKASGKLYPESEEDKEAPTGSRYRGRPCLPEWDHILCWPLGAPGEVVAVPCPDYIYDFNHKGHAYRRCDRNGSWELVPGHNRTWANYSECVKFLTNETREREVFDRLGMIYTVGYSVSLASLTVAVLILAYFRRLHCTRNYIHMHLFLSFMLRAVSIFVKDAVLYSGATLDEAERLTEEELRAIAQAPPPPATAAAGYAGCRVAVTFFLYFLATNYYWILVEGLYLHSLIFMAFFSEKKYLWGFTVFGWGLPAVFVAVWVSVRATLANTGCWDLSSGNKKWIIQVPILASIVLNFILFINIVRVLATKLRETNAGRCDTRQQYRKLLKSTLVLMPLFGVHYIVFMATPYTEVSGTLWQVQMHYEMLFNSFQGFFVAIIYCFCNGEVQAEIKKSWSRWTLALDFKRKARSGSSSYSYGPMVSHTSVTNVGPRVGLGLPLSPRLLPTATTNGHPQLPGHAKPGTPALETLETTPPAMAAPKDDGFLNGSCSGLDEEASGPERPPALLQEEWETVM
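HEK-293-derived GP2 cells expressing PTHR1 and a GloSensor cAMP reporter, 3,000/well, plated overnight, given luciferin plus IBMX (each 0.5 mM as added) for 1 h at 37 °C, then compound for 1 h at 37 °C. Luminescence was read after 15 min at room temperature.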
FUS suppressor – FUS proteinopathy suppression in yeast; S. cerevisiae FUS-expressing, growth rescue, OD600, 24 h; Potency, µM (top dose mostly 76.6 µM), hits mostly activators; hit rate 0.24% among 390,000;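 note: potency is the fitted concentration of half-maximal effect; plate controls were DMSO vehicle for no effect and reference control for full effect; nearly all actives have a fitted effect of over 55% in size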
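S. cerevisiae expressing FUS from galactose induction served as the toxicity model. Growth after 24hr at 30C, read as absorbance at 600 nm, indicates suppression of toxicity; compounds dosed at several concentrations.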
aSyn rescue – alpha-synuclein toxicity inhibition in yeast; Yeast expressing alpha-synuclein, growth rescue, BacTiter-Glo, 24 h; Potency, µM (highest dose often 46.1 µM), without a hit: top-dose growth rescue (activation), most hits filed as activators; hit rate 0.14% among 370,000; note: potency is the fitted concentration of half-maximal effect; % of control where 0% means no effect; nearly all actives have a fitted effect of over 65% in size
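Readout is rescue of growth in alpha-synuclein-expressing yeast, so inhibitors of toxicity appear as activators. Growth after 24 hr at 30 deg C in galactose medium is quantified by luminescence.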
Active calls of the source: *; i = inactive; ? = inconclusive; . = no result given; [ ] = another dose, or the depositor's remark. A selection: hits, their analogues and other compounds. The true share with any hit is near 1.9%. Unless noted, calls come from the whole dose curve; as a rule, active = well fitted curve in the direction sought with a large enough effect; inconclusive = small, poorly fitted or top-dose-only effect, or another doubt; inactive = no such curve, though single readings can be large; an effect the other way counts as inactive or inconclusive.

SMILES	TDP43 rescue	Abeta rescue	LDHA inh	PTHR1 agonist	FUS suppressor	aSyn rescue
CCOc1ccc(N=C2SC(C(=O)Nc3ccccc3C#N)C(N)=C2C(=O)Nc2ccc(Cl)cc2)cc1 (stereo not given)	24.7%	i	0.1	-5.9%	35.5µM*	14.2%
CCn1nc(C(=O)N2CCN(CC(=O)NC3CC3)CC2)c2ccccc2c1=O	.	.	-1.3	.	.	.
Cc1nn(-c2ccccc2)c(N)c1N=Nc1ccccc1	?	i	-4.8	i	i	-14.1%
Cc1ccc(C(=O)Nc2nc(C(C)(C)C)cs2)s1	14.1µM*	i	3.3	-16.3%[57.5 µM]	i	-37.7%
Cc1ccc(SCC(=O)c2cc(C)c(O)c(C)c2)cc1	17.8µM*	i	0.8	-21.1%	i	-1.3%
COC(=O)C1=CN(c2ccc(OC)cc2)C(N)=C(C#N)C1c1ccc(OC)cc1 (stereo not given)	2.5%	i	-6.5	-1.7%	?	10.9%
C=CCc1c(C)nc2nc(SCC(=O)Nc3cccc(Cl)c3)nn2c1C	31.6µM*	i	-5.7	-19.5%	i	.
CCc1ccc(CNC(=O)c2ccc3c(Cl)c4c(nc3c2)CCCC4)cc1	?	i	-1.8	-28.9%	i	.
N#CCCn1c(=O)c2c(ncn2C2CCCC2)n(Cc2ccccc2)c1=O	.	.	1.8	.	.	.
CC1CCC(NC(=O)CN2CCC(c3nc4ccccc4o3)CC2)CC1 (stereo not given)	.	.	3.1	.	.	.
Cn1ccc2c(-c3ccc4c(c3)OCCO4)cc3c(c21)C1CCC3O1 (stereo not given)	22.4µM*	i	-10.4	-21.3%	?	-13.2%
Cc1ccc(CC(=O)N2CCC(NS(=O)(=O)c3ccc(Cl)cc3)CC2)cc1	.	.	-1.7	.	.	.
CC(C(=O)Nc1ccc(OC(F)(F)F)cc1)N1Cc2ccccc2C1=O (stereo not given)	3.2%	i	0.3	50.1µM*	i	.
CSc1ccc(-c2cc3c(c4c2ccn4C)C2CCC3O2)cc1 (stereo not given)	25.1µM*	i	-6.2	-13.0%	i	?
CN(/N=C/c1ccc(O)cc1O)c1ncc(C(F)(F)F)cc1Cl	35.5µM*	?	3.9	-66.4%	i	-35.8%
Cc1ccc(SC2=C(C(=O)O)CCCC2)cc1	10µM*	i	-3.0	i	i	23.6%
O=C(N/N=C/c1ccncc1)NC12CC3CC(CC(C3)C1)C2	15.0%	i	-12.7	-18.6%	i	-7.7%
O=C(Nc1ccnn1Cc1cccs1)c1cccc(S(=O)(=O)N2CCCC2)c1	.	.	5.6	.	.	.
CC(c1ccc2ccccc2c1)c1ccccc1C(=O)O (stereo not given)	5.62µM*	i	0.6	i	i	-11.5%
C=C(C)COc1ccc2cc(-c3ccc(OC)cc3OC)c(=O)oc2c1	.	.	2.5	.	.	.
c1ccc(-n2ncc3c(N4CCN(CCOc5cccc6ccccc56)CC4)ncnc32)cc1	20µM*	i	5.5	i	i	-0.8%
COc1ccc2nc(-c3ccccc3)cc(C(=O)OCC(=O)N3CCCCC3)c2c1	?	i	-4.2	-34.3%	?	17.4%
COC(=O)c1ccc(N/C(=N/S(=O)(=O)c2ccccc2)c2ccccc2)cc1	14.5%	i	-4.1	-15.9%	.	2.1%
Cc1cc(Nc2cc(Cl)ccc2C)n2nc(Cc3ccccc3)nc2n1	35.5µM*	i	-4.1	-6.7%	i	.
CCN1C=C(Cc2ccc(OC)cc2)C2=C(C1)C(c1ccc(OC)cc1)C(C#N)=C(N)O2 (stereo not given)	-4.6%	i	6.7	i	35.5µM*	1.8%
SMILES	TDP43 rescue	Abeta rescue	LDHA inh	PTHR1 agonist	FUS suppressor	aSyn rescue
COc1cc(/C=C2\SC(N3CCC(C)CC3)=NC2=O)ccc1O	11.2µM*	i	1.9	-44.8%	i	-9.8%
O=C(Nc1cccc(N2CCCC2=O)c1)c1nn(-c2ccccc2)c(=O)c2ccccc12	.	.	2.2	.	.	.
Cc1nc(NC(=O)c2c(-c3ccccc3)c(-c3ccccc3)nn(C)c2=O)sc1C	0.0%	i	-9.1	i	i	.
CN1CCC(N(C)C(=O)c2sc3cc(F)ccc3c2Cl)CC1	5.6%	i	-5.7	i	i	-6.0%
COc1ccc([C@H]2CC(=O)C=C(c3ccc(C)c([N+](=O)[O-])c3)C2)cc1	35.5µM*	i	0.5	-12.1%	?	2.1%
Nc1nn(-c2ccccc2)c(N)c1N=Nc1ccccc1F	12.6µM*	i	-5.1	-34.0%	i	-26.5%
COC(=O)c1ccc(NC(=O)CCc2ccco2)cc1	.	.	0.9	.	.	.
O=C(O)c1ccc(CN2C(=O)CSC2=S)cc1	17.8µM*	i	26.8	i	i	12.6µM*
Brc1ccc(CSc2nnc(-c3cccnc3)o2)cc1	-2.0%[9.22 µM]	i	2.3	i	i	0.9%
Cc1cccc(-c2nc(CS(=O)CC(=O)N3CCc4ccccc43)c(C)o2)c1 (stereo not given)	.	.	12.3	.	.	.
COc1cccc(CNc2nccn(-c3cc(C)cc(C)c3)c2=O)c1	17.8µM*	i	-1.9	i	i	.
CCOc1ncccc1C(=O)Nc1ccc(Cl)cc1	11.2µM*	i	-0.3	i	i	-5.8%
CCCc1nc2ccccc2c(C(=O)OCC(=O)NC(=O)NC(C)C)c1CC	.	.	3.3	.	.	.
CCc1ccc2oc(=O)cc(CN3CCN(c4ccccn4)CC3)c2c1	.	.	-1.1	.	.	.
C(=NN=C1c2ccccc2-c2ccccc21)c1c[nH]c2ccccc12	12.6µM*	i	-0.6	-0.8%	.	21.1%
CCOC(=O)C1=CCN(S(=O)(=O)c2cccc(Cl)c2)C1c1ccc(Br)cc1 (stereo not given)	0.0%	i	-2.5	-16.3%	?	20µM*
CCOc1ccc(C(=O)O/N=C(\N)c2ccccn2)cc1OCC	31.6µM*	i	-2.3	i	i	-0.3%
CCc1ccc(-n2c(=O)c3cccnc3n2CC(=O)NCc2ccccc2)cc1	2.6%	i	-5.5	-24.4%	i	.
N/C(=N\OC(=O)/C=C/c1ccccc1)c1ccccc1	17.8µM*	i	1.7	-15.4%[57.5 µM]	i	-18.9%
Cc1ccc2nsnc2c1NS(=O)(=O)c1c(C)ccc2nsnc12	3.3%	i	13.9	i	i	13.4%
O=C(CSc1cc(Cl)ccc1Cl)Nc1ccc(N2CCOCC2)cc1	15.8µM*	i	3.5	-23.3%	i	0.1%
Cc1cc(SCC(=O)NC(N)=O)nc2c(C)cccc12	.	.	-2.9	.	.	.
O=C(O)C(=O)/C(=C/c1ccsc1)c1ccc2ccccc2n1	.	.	8.2	.	.	.
CCOC(=O)/C(=N\Nc1cccc(Cl)c1)Sc1nnc(-c2ccc(OC)cc2)n1C	31.6µM*	i	-4.5	-23.8%	.	-0.2%
